Drawing on PubChem BioAssay (NCI), this text covers growth for 40 compounds.

Compounds without any hit were thinned out: in the full panel of roughly 83,000, 20% have a hit.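 Growth was measured after 48 h exposure to one concentration of compound in 96-well plates. Values under 10 count as active.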 Calls of active or inactive are those of the source.

The test deals with UO-31 renal. Put plainly: NCI-60 one-dose screen, 48 h (100 = growth as untreated, 0 = no growth, -100 = all killed). The settings on record: 10 µM. The protocol:
Growth inhibition of the UO-31 human tumor cell line is measured as a screen for anti-cancer activity. Cells are grown in 96 well plates and exposed to the test compound for 48 hours. Compounds are tested at a single concentration, which is 10^-5 M for most compounds. The reported endpoint is percent growth (GI% or GIPRCNT), where numbers from 0 - 100% represent growth inhibition, and numbers from -100% - 0 represent cell death. For example, a value of 40 represents 60% growth inhibition. A value of 0 means no net growth occurred over the course of the experiment. A value of -40 indicates 40% of cells at the beginning of the experiment died by the end of the experiment. A value of -100 means all cells are dead at the end of the experiment.
NCI-60 Human Tumor Cell Lines Screen was performed using the standard one-dose NCI protocol, which is described in more detail at https://dtp.cancer.gov/discovery_development/nci-60/default.htm.
Compounds with GIPRCNT values below 10 were considered active. Activity score was based on GIPRCNT using the following formula: […]
Score is 0 for GIPRCNT values of 100 or above, 50 for GIPRCNT values of 0, and 100 for GIPRCNT values of -100.
Turning to `COC(=O)C[C@](O)(CCCC(C)C)C(=O)O[C@H]1C(OC)=C[C@@]23CCCN2CCc2cc4c(cc2[C@@H]13)OCO4`, the growth was 6.22% (active).

On to `COP(=O)(CC(F)(F)C(F)(F)F)OC`, for which the growth was -81.8% (active).

For the compound `COC(=O)CCn1c(-c2ccc(-n3cc(-c4ccc(O[C@H]5O[C@@H]6OC7(C)CC[C@H]8[C@H](C)CC[C@@H]([C@H]5C)[C@@]68OO7)cc4)nn3)cc2)nc2ccccc21`, the growth is 6.53% (active). With `CN(C)CCc1cn(C2CCC2)c2cccc(O)c12` the figure was 47.8% (inactive); with `O=C(/C=C/c1ccc(Cl)cc1)c1nc2ccccc2n1Cc1ccc(Br)cc1`, 42.6% (inactive). With `O=C(/C=C/c1ccc(F)cc1)c1nc2ccccc2n1Cc1ccc(F)cc1` the figure was -33.6% (active); with `CC1=C(COCCOC(=O)c2ccc(S(=O)(=O)F)cc2)C2=C(C)C3(CC3)[C@@](C)(O)C(=O)C2=C1`, -33.3% (active); with `CC(C)N=C([Se])NC(=O)c1ccccc1`, -99% (active). Under `CC[C@]12C=CCN3CC[C@@]4(c5ccc(OC)cc5N(C)[C@H]4[C@@](O)(C(=O)OC)[C@@H]1OC(=O)CCC[P+](c1ccc(C)cc1)(c1ccc(C)cc1)c1ccc(C)cc1)[C@@H]32` stands -97.4% (active); under `O=C(/C=C/c1ccccc1)c1nc2ccccc2n1Cc1ccc(F)cc1`, -78.5% (active); under `C=CC[Se]C(=O)c1ccc(C(=O)[Se]CC=C)s1`, -98.1% (active). As for `COCCOCCOCCOc1ccc(-n2cc(CCCN(CCNc3ccnc4cc(Cl)ccc34)C(=O)CCC(=O)O[C@@H]3O[C@@H]4OC5(C)CC[C@H]6[C@H](C)CC[C@@H]([C@H]3C)[C@@]46OO5)nn2)cc1`, the growth was 16.4% (inactive). With `Cc1ccc2[nH]c(=S)n(-c3ccc(F)cc3)c(=O)c2c1` the figure was 82.7% (inactive).

Turning to `COc1cc(OC)c(S(=O)(=O)N(CCCl)CCCl)cc1C(=O)/C=C/c1ccc(C)cc1`, the growth is 55.6% (inactive). For `O=C(/C=C/c1ccc(Cl)cc1Cl)c1nc2ccccc2n1Cc1ccc(Br)cc1`, the growth was 50.9% (inactive). With `C[C@H]1[C@H](OC(=O)CCC(=O)Nc2cnccn2)O[C@@H]2OC3(C)CC[C@H]4[C@H](C)CC[C@@H]1[C@@]24OO3` the figure was 11% (inactive); with `O=C(/C=C/c1ccccc1Cl)c1nc2ccccc2n1Cc1ccc(F)cc1`, -99.6% (active). Under `COc1cc(OC)c(/C=C/C(=O)c2nc3ccccc3n2Cc2ccc(F)cc2)c(OC)c1` stands 82.7% (inactive); under `C[C@H]1[C@@H](Oc2ccc(-c3cn(-c4ccnc5cc(Cl)ccc45)nn3)cc2)O[C@@H]2OC3(C)CC[C@H]4[C@H](C)CC[C@@H]1[C@@]24OO3`, 10.7% (inactive); under `CC[C@]12C=CCN3CC[C@@]4(c5ccc(OC)cc5N(C)[C@H]4[C@@](O)(C(=O)OC)[C@@H]1OC(=O)CCCC[P+](C1CCCCC1)(C1CCCCC1)C1CCCCC1)[C@@H]32`, 78.9% (inactive).

Turning to `CC[C@]12C=CCN3CC[C@@]4(c5ccc(OC)cc5N(C)[C@H]4[C@@](O)(C(=O)OC)[C@@H]1OC(=O)CCC[P+](C1CCCCC1)(C1CCCCC1)C1CCCCC1)[C@@H]32`, the growth was 76.8% (inactive). With `COc1cc2cc(C(=O)N3C[C@@H](CCl)c4c3cc(OC(=O)N3CCN(C)[C@@H]5CSSC[C@H]53)c3ccccc43)[nH]c2c(OC)c1OC` the figure was -52% (active). With `O=C(/C=C/c1ccco1)c1nc2ccccc2n1Cc1ccc(Br)cc1` the figure was 34.4% (inactive); with `COCCOCCOCCOc1ccc(-n2cc(-c3ccc(O[C@H]4O[C@@H]5OC6(C)CC[C@H]7[C@H](C)CC[C@@H]([C@H]4C)[C@@]57OO6)cc3)nn2)cc1`, 11.5% (inactive). With `CC[C@]12C=CCN3CC[C@@]4(c5ccc(OC)cc5N(C)[C@H]4[C@@](O)(C(=O)OC)[C@@H]1OC(=O)CCCC[P+](c1ccc(OC)cc1)(c1ccc(OC)cc1)c1ccc(OC)cc1)[C@@H]32` the figure was 15.5% (inactive); with `CC(C)N=C([Se])NC(=O)c1cccs1`, 12.4% (inactive); with `COc1ccc(OC)c(/C=C/C(=O)c2nc3ccccc3n2Cc2ccc(F)cc2)c1`, -43.9% (active).

`C[C@H]1[C@H](OC(=O)CCC(=O)N(CCCc2cn(-c3ccc(CN4CCOCC4)cc3)nn2)CCNc2ccnc3cc(Cl)ccc23)O[C@@H]2OC3(C)CC[C@H]4[C@H](C)CC[C@@H]1[C@@]24OO3`: the growth was 13.1% (inactive). Under `O=C(/C=C/c1cccc(Br)c1)c1nc2ccccc2n1Cc1ccc(F)cc1` stands 41.8% (inactive); under `COC(=O)c1ccc(-n2cc(CCCN(CCNc3ccnc4cc(Cl)ccc34)C(=O)CCC(=O)O[C@@H]3O[C@@H]4OC5(C)CC[C@H]6[C@H](C)CC[C@@H]([C@H]3C)[C@@]46OO5)nn2)cc1`, 19.6% (inactive). Regarding `N#C[Se]CC(=O)Nc1cccc(C(F)(F)F)c1`, the growth is -84.2% (active). With `O=C(/C=C/c1ccc(F)cc1)c1nc2ccccc2n1Cc1ccc(Br)cc1` the figure was -92.5% (active). As for `C=CCN=C([Se])NC(=O)c1ccc2c(c1)OCO2`, the growth is 115% (inactive). Under `CCOC(=O)C1=C(Nc2ccccc2)C(=O)OC12C(=O)Nc1ccccc12` (stereo not given) stands 73.2% (inactive); under `CC12OOC(C)(OO1)C2CCC(=O)OCCNc1ccnc2cc(Cl)ccc12` (stereo not given), -97.2% (active); under `COc1cc2cc(C(=O)N3C[C@@H](CCl)c4c3cc(OC(=O)N3CCN(C(=O)CCC(=O)N5CCN(C)CC5)[C@@H]5CSSC[C@@H]53)c3ccccc43)[nH]c2c(OC)c1OC`, -65.2% (active).

With `Cc1c2oc3c(C)ccc(C(=O)N[C@@H]4C(=O)N[C@H](C(C)C)C(=O)N5CCC[C@H]5C(=O)N(C)CC(=O)N(C)[C@@H](C(C)C)C(=O)OC4C)c3nc-2c(C(=O)N[C@@H]2C(=O)N[C@H](C(C)C)C(=O)N3CC(=O)C[C@H]3C(=O)N(C)CC(=O)N(C)[C@@H](C(C)C)C(=O)OC2C)c(N)c1=O` (stereo not given in full), the growth was 3.68% (active). Under `CC1=C2C(=C[C@@](C)(COP(=O)(Oc3ccccc3)Oc3ccccc3)[C@@H]2O)C(=O)[C@@](C)(O)C12CC2` stands -68.6% (active). Under `O=C(/C=C/c1cccc(Br)c1)c1nc2ccccc2n1Cc1ccc(Br)cc1` stands -57.3% (active); under `COC(=O)C[C@](O)(CCC(C)C)C(=O)O[C@H]1C(OC)=C[C@@]23CCCN2CCc2cc4c(cc2[C@@H]13)OCO4`, -25.3% (active).
